FLuc modulator – qHTS profiling assay for firefly luciferase inhibitor/activator using purifed enzyme and Km concentrations of substrates (counterscreen for miR-21 project); Luciferin 4-monooxygenase (Photinus pyralis), P08659; purified FLuc, Km substrates, luminescence inhibition; Potency, µM (series often up to 57.5 µM), without a hit: at the highest dose activity change, negative = inhibition, hits mostly inhibitors; actives 6.9% (n = 360,000); AID 588342, 2011;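 further: plate controls were vehicle for no effect and reference inhibitor for full effect; nearly all actives have a fitted effect of over 55% in size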
Target sequence (P08659 whole entry, looked up): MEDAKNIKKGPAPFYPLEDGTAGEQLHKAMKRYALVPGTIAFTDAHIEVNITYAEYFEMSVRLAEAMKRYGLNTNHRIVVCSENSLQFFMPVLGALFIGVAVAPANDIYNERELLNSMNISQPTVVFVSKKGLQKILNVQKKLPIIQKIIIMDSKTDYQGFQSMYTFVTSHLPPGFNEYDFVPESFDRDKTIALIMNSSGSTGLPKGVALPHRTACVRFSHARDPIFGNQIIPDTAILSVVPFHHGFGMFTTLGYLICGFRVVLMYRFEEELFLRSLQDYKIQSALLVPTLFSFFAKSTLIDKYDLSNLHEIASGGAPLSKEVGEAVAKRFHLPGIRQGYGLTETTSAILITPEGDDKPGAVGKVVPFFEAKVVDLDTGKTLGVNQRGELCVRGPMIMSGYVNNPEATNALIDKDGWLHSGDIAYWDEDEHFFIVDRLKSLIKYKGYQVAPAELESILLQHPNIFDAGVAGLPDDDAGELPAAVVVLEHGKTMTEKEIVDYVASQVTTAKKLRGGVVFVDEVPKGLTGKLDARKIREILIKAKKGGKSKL
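Purified P. pyralis luciferase (10nM final) with 10uM D-luciferin and 10uM ATP (Km levels) in 50mM Tris acetate pH 7.5, 10mM Mg acetate, 0.01% Tween-20, 0.05% BSA; qHTS 6-point titration, ~60 µM downward; luminescence read.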
ELG1 genotoxic – qHTS screen for small molecules that induce genotoxicity in human embryonic kidney (HEK293T) cells expressing luciferase-tagged ELG1; HEK293T ELG1-luciferase reporter, luminescence, 16 h; Potency, µM (highest dose often 46 µM), for inactives: at the top dose activity change, positive = activation, usual class: activators; actives 1.3% (n = 330,000); further: % of control where 0% means no effect; nearly all actives have a fitted effect of over 60% in size
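Genotoxic stress is detected as increased luminescence from luciferase-tagged ELG1 in HEK293T cells, measured with ONE-Glo after a 16 hr treatment at 37 °C.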
SMN2 splice up – qHTS Assay for Enhancers of SMN2 Splice Variant Expression. HEK293 SMN2-luciferase splicing reporter, luminescence, 30-36 h. Potency, µM (series often up to 46.1 µM), for the others: at the top dose activity change, positive = activation, usual class: activators. actives 2.8% (n = 210,000). AID 1458, 2008; further: % of control where 0% means no effect; nearly all actives have a fitted effect of over 55% in size
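HEK293 cells carry an SMN2 minigene-luciferase reporter in which exon 7 inclusion puts luciferase in frame. Cells were seeded at 2000 cells/well, attached for 10-12 hours, then exposed to compounds for 30-36 hours at 37C before ONE-Glo luminescence.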
NPC1 promoter act – qHTS Assay for NPC1 Promoter Activators | Huh7 NPC1 promoter luciferase reporter, 24 h | Potency, µM (highest dose often 9.22 µM), for inactives: at the highest dose activation, hits mostly activators | actives 2.4% (n = 320,000); further: % of control where 0% means no effect; nearly all actives have a fitted effect of over 60% in size
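Stably transfected Huh7 (NPC1 promoter→luciferase), 1500 cells/well in Opti-MEM + 10% FBS, 2 h settle, then compound 24 h at 37 °C. Luminescence after 10 min with Amplite reagent.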
Rab9 promoter act – qHTS Assay for Rab9 Promoter Activators; actives 2.8% (n = 320,000); AID 485297, 2010; Potency, µM (titrated, usually from 9.22 µM), for inactives: at the top dose activation, negative = inhibition, most hits filed as activators; Huh7 Rab9 promoter-luciferase reporter, luminescence, 24 h; further: % of control where 0% means no effect; nearly all actives have a fitted effect of over 60% in size
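Using Huh7 cells stably transfected with Rab9 promoter–luciferase, compounds were incubated 24 h at 37 °C, 5% CO2; luciferase luminescence was read 10 min after reagent addition.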
Starred values were filed as active, the others as inactive; ? = inconclusive; . = not tested or not shown; [ ] = another dose, or the depositor's remark. Only some compounds are listed: those with a hit (about 7.4% of all), similar ones and a draw of the others. The call rests on the fitted dose curve; in most records, active means well fitted curve in the direction sought with a large enough effect; inconclusive means small, poorly fitted or top-dose-only effect, or another doubt; inactive means no such curve, though single readings can be large; an effect the other way counts as inactive or inconclusive. Potency means the concentration at half of the fitted maximal effect.

SMILES | FLuc modulator | ELG1 genotoxic | SMN2 splice up | NPC1 promoter act | Rab9 promoter act
O=C(c1cc(-c2cccc(Cl)c2)on1)N1CCCCCC1 | 10.7µM* | 20.6µM* | . | 2.51µM* | 2.82µM*
O=C(NCc1ccncc1)Nc1ccc2c(c1)OCO2 | ? | 6.8% | . | -0.6% | ?
C(=N\NC1=Nc2cccc3cccc1c23)/c1cccnc1 | 4.78µM* | ? | 11.2µM* | 3.55µM* | 2.51µM*
Cc1cc(C)n(-c2ccc(C(=O)Nc3cccc([N+](=O)[O-])c3)cc2)n1 | 1.5% | -18.4% | -33.3% | -7.2% | -2.5%
CCOC(=O)c1ccc(NC(=O)Nc2ccon2)cc1 | 19µM* | 7.3µM* | . | 16.3% | -8.9%
Cc1csc2nc(CCNS(=O)(=O)c3cccs3)cn12 | 23.9µM* | 20.6µM* | 15.4% | ? | ?
NC(=O)c1c(NC(=O)c2cccs2)sc2c1CCCCCC2 | 4.78µM* | 6.0% | ? | ? | 3.16µM*
NC1=NC(=Nc2ccc(S(N)(=O)=O)cc2)c2ccccc21 | -4.0% | 6.0% | . | -5.7% | -7.0%
CCOC(=O)c1ccc(Nc2ncnc3c2cnn3C)cc1 | -13.8% | 11.5% | . | 1.8% | 2.7%
CC1CCCCN1C(=O)c1cc2ccccc2cc1O (stereo not drawn) | 2.2% | -2.2% | . | -4.8% | -1.3%
CC(C)c1cnc2c(c1SCC(=O)NCc1ccccc1Cl)c(=O)n(C)c(=O)n2C | -2.6% | . | . | . | .
O=C1c2ccccc2C(=O)N1CCC#Cc1ccc2cc(CCCO)oc(=O)c2c1 | . | 1.7% | . | . | .
Cc1ccc(C(=O)NC2CCN(Cc3ccccc3)CC2)cc1S(=O)(=O)N1CCOCC1 | -1.7% | 18.3µM* | . | -5.0% | -14.2%
O=C(NCCc1ccccc1)c1ccncc1 | ? | ? | 8.2% | 28.9% | 3.55µM*
O=C(c1cc(-c2ccc(Cl)c(Cl)c2)on1)N1CCCC1 | -17.0% | ? | 11.2µM* | 3.55µM* | 2.24µM*
Cc1cc(N2CCN(C)CC2)nc2ccc(NC(=O)c3ccc4c(c3)OCO4)cc12 | 13.5µM* | 19.6% | . | 28.1% | ?
Cc1cc(C(=O)Nc2ccc3c(c2)OCO3)cs1 | 4.78µM* | 7.31µM* | 12.6µM* | 1.78µM* | 1.26µM*
O=C(NC1CCCCC1)c1ccc(N2CCCC2=O)cc1 | ? | ? | ? | ? | 28.5%
Cc1nn(-c2ccccc2)c2sc(C(=O)C(C#N)c3ccccn3)cc12 (stereo not drawn) | ? | 4.1% | -2.8% | -0.2% | 5.5%
O=C(NCC1CCCO1)c1cc(S(=O)(=O)Nc2ccc(Br)cc2)ccc1Cl (stereo not drawn) | -1.2% | -5.7% | -16.4% | -0.6% | -2.7%
CCOc1ccc(C(C)NC(=O)CCC(=O)O)cc1 (stereo not drawn) | 3.5% | -1.6% | 8.6% | -0.7% | 6.8%
Nc1nc(CCl)nc(Nc2ccc3ccccc3c2)n1 | 3.01µM* | 27.8% | . | -36.9% | -54.4%
O=C(NCCCN1CCOCC1)c1ccc(Sc2cccc(Cl)c2)c([N+](=O)[O-])c1 | 2.2% | -1.0% | -16.0%[1.84 µM] | -2.8% | ?
O=C(O)Cc1ccc(NC(=O)Nc2cccc(Cl)c2)cc1 | 16.9µM* | 3.3% | . | -2.7% | 3.4%
CCOC(=O)/C(C#N)=C/c1cc(C)n(-c2ccc(C)cc2)c1C | 2.39µM* | 1.84µM* | -6.7% | 2.82µM* | 1µM*
SMILES | FLuc modulator | ELG1 genotoxic | SMN2 splice up | NPC1 promoter act | Rab9 promoter act
COc1cccc(CNC(=O)CCc2c(C)nc3c4c(C)cc(C)nc4nn3c2C)c1 | -2.6% | . | -1.9% | . | .
Oc1ccccc1-c1cc(-c2ccco2)[nH]n1 | 9.53µM* | 5.8µM* | ? | -2.3% | 15.2%
COc1ccc(C(=O)Nc2nc(-c3ccc(Br)cc3)ns2)cc1 | 2.4% | . | . | . | .
COc1ccc(C2CC2C(=O)c2ccccn2)cc1 (stereo not drawn) | 16.9µM* | 6.0% | 11.6% | ? | ?
Cc1nnc(SCC(=O)c2cc(C)n(C3CC3)c2C)s1 | 12µM* | ? | 25.1µM* | 2.24µM* | 2µM*
O=C(NCc1cnn(-c2ccccc2)c1)C1CCC(=O)N(C2CC2)C1 (stereo not drawn) | 5.1% | -0.5% | . | -2.6% | -0.9%
O=C(NC(=S)NNC(=O)c1ccccc1O)c1ccccc1 | 23.9µM* | 7.5% | . | -2.2% | 10.4%
Cc1c(CC(=O)NCc2ccccc2)c(=O)oc2c(C)c(O)ccc12 | 3.7% | . | -3.1% | . | .
CSc1nc(O)c(/C=C2\C=Nc3ccccc32)[nH]1 | 10.7µM* | ? | ? | 20.8% | ?
COCCn1c(=O)c(-c2cccs2)nc2cnc(Oc3cccc(Cl)c3)nc21 | . | . | -5.6% | . | .
Cc1ccc(/C=N/NC(=O)c2ccoc2C)s1 | 15.1µM* | ? | 10µM* | ? | 3.16µM*
CCN(CC)S(=O)(=O)c1cc(C(=O)Nc2cc(C)[nH]n2)ccc1Cl | 8.49µM* | ? | . | 2.24µM* | 2.51µM*
COc1ccccc1NC(=S)NC(=O)CC(C)C | 15.1µM* | 0.9% | -5.7% | 7.0% | -0.8%
COc1ccccc1/C=C/C=N/n1c(-c2cc(-c3ccccc3)n[nH]2)n[nH]c1=S | 5.36µM* | 3.9% | . | -3.3% | 13.3%
NC(=O)[C@@H]1CC2(CC(c3cccc(NC(=O)COc4ccc(Cl)cc4)c3)=NO2)CN1C(=O)COc1ccc(Cl)cc1 (stereo partly drawn) | 12µM* | -15.2% | . | -9.1% | -18.0%
CCOc1ccc(C2=NC(c3cccs3)=Nc3ccc(CC)cc3N2)cc1OCC | -10.6% | . | 3.0% | . | .
Cc1cc(C)cc(N(C(C)C(=O)N2CCCC2)S(C)(=O)=O)c1 (stereo not drawn) | 1.3% | -5.3% | . | -0.2% | -3.7%
c1ccc2oc(C3=NNC(=NC4CC4)SC3)cc2c1 | 0.757µM* | ? | 1µM* | 0.282µM* | 0.316µM*
Cc1cc(C(=O)NCC(=O)OCC(=O)N(C(C)C)C(C)C)ccc1[N+](=O)[O-] | -0.1% | 0.7% | 12.6µM* | 2.7% | 0.6%
CCCCOc1ccc(/C=c2\sc3ncnn3c2=O)cc1 | -10.3% | 2.2% | -7.4% | -1.6% | -4.0%
Cn1c(-c2ccccc2)c(/C=N/NC(=O)c2cccnc2)c2ccccc21 | 5.36µM* | -14.1% | ? | 20.8% | 1.2%
O=C(CCNC(=O)c1ccccc1Cl)Nc1nc(-c2ccc(F)cc2)cs1 | -16.8% | -2.5% | . | -0.9% | 1.6%
O=C(NC1CCCC1)c1cc2cc(Br)ccc2o1 | 10.7µM* | ? | . | 3.16µM* | 2.82µM*
COC(=O)NC(c1ccccc1)c1c[nH]c2ccc(OC)cc12 (stereo not drawn) | . | . | -2.0% | . | .
C=CCOc1ccc(/C=N/Nc2ccccn2)cc1OC | 5.36µM* | ? | 11.2µM* | 3.55µM* | ?
O=C(C1CC(=O)N(c2ccc(Cl)cc2)C1)N1CCC(c2nc3ccccc3[nH]2)CC1 (stereo not drawn) | 2.8% | -0.7% | . | -1.5% | 1.0%
